Measurements from ChEMBL document CHEMBL3988442, “University of Dundee, Small-Polar-MMV Screening Library” (2021).
Hit rate of the full screen: of about 48,000 compounds, about 13,000 (27%) showed an effect of 50% or more. This is one part of the list.

System: Wolbachia pipientis
Test: Anti-Wolbachia Cell-Based Screen
Type: functional
Parameters: scale not given: in the data most compounds retested in dose-response had high values
Details: 5 µM

Row | SMILES | Percent Effect
1 | Brc1ccc(CN2CCC(NCc3ncc[nH]3)CC2)cc1 | 0.1556%
2 | NC(=O)c1ccnc(N2CCN(Cc3ccc(F)cc3Cl)CC2)c1 | 9.794%
3 | COc1ccccc1COCC(O)CN(C)c1ccc(C)cc1C (configuration not stated) | -38.72%
4 | Cc1ccccc1C1CCN(CCn2cc(-c3nccs3)nn2)C1 (configuration not stated) | -6.567%
5 | Cc1ccc(C(=O)N2CCOC(c3ncc(CN(C)C)[nH]3)C2)cc1F (configuration not stated) | 86.38%
6 | O=C(Nc1ccc(F)c(-n2cccc2)c1)NC1(CCO)CCOCC1 | 29.93%
7 | CCN1CC2(CCC1=O)CCN(CCc1nccn1C)CC2 | -0.2825%
8 | COc1ccccc1C(=O)NS(=O)(=O)c1cccc(C#N)c1 | 106.4%
9 | CN(C)Cc1nn(C)c2c1CCN(C(=O)c1cnccn1)C2.O=C(O)C(F)(F)F | -5.117%
10 | COCC(=O)N1CCN(CCn2cccn2)c2nc(C)ccc2C1.O=C(O)C(F)(F)F | 116.6%
11 | COc1ccc(-c2nc(CNC3CCc4nc(C)nn4C3)no2)cc1 (configuration not stated) | 131.6%
12 | Oc1nc(N2CCCC2)nc2c1CCN(Cc1cccnc1)CC2 | 121.5%
13 | CCCC(=O)N1CCN(CCN(C)C)c2nc(C)ccc2C1.O=C(O)C(F)(F)F.O=C(O)C(F)(F)F | -16.06%
14 | O=C(N[C@@H]1CN(Cc2c[nH]nc2-c2ccccc2)C[C@H]1O)c1cc[nH]n1 | 121.8%
15 | O=C(NCCOc1ncc(Cl)cc1Cl)NCc1ccncc1 | -21.42%
16 | Cc1cccn2cc(CN3CCCC(O)C3)nc12 (configuration not stated) | -5.177%
17 | COC(=O)C1CCCN1C(=O)c1ccc(-n2nc(C)cc2C)cc1 (configuration not stated) | -11.77%
18 | CN1CCN(C2CCN(c3cnc4ccccc4n3)CC2)C1=O | 19.91%
19 | Cc1ccc(CNC[C@H]2Cn3cc(-c4ccccc4)nc3CO2)cc1 | -14.25%

Row | SMILES | Percent Effect
20 | CC(C)c1n[nH]c(C2CN(Cc3ncc[nH]3)CCO2)n1 (configuration not stated) | -3.355%
21 | CN(C)C(C(=O)N1CC(c2ccccn2)C1)c1cccc(F)c1 (configuration not stated) | 0.3934%
22 | CC1COCCN1C(=O)c1ccc(=O)n(Cc2ccccc2)n1 (configuration not stated) | -2.389%
23 | O=C(NC[C@]1(O)CN(Cc2ccccc2F)C[C@H]1O)c1cscn1 | 81.64%
24 | CC1CN(C)CCN1C(=O)c1cccn1Cc1ccncc1 (configuration not stated) | 17.94%
25 | CCn1cc(CNc2ccc3nccnc3c2)cn1 | 0.1341%
26 | CCc1cc(N[C@H]2CCC[C@H]2O)n2nccc2n1 | -17.41%
27 | CCn1c(C)nnc1CN(C)C1CCN(Cc2nccn2C)C1 (configuration not stated) | -10.2%
28 | CCN(C(=O)c1c(Cl)cnn1CC)C(C)C(N)=O (configuration not stated) | -13.9%
29 | COCCNC(=O)[C@H]1C[C@@H]2CCN(c3ncccn3)C[C@@H]2O1 | 107.5%
30 | O=C(c1scc2c1OCCO2)N1CCOC(Cc2cccc(F)c2)C1 (configuration not stated) | -18.9%
31 | Fc1ccccc1-c1noc2c1CN(CC1CC1)CC2 | -13.76%
32 | COc1ccc2cc(C3CN(C(=O)CCNC(C)=O)CCO3)ccc2c1 (configuration not stated) | -5.377%
33 | CCc1ccc2nc(NCCOCCO)cc(C)c2c1 | 107.5%
34 | O=C(c1cnc(C2CC2)nc1)N1CCCC(c2nccs2)C1 (configuration not stated) | 70.5%
35 | CCc1nc(Cn2cncc(Br)c2=O)no1 | 3.979%
36 | Cc1cccc(CS(=O)(=O)NCC(O)Cc2ccccc2)c1 (configuration not stated) | 2.043%
37 | COc1ccc(C(=O)NCCCNc2ncccn2)cc1F | -6.702%
